In PubChem BioAssay (NCI) one finds growth data, which are given here for 9 molecules.

About 83,000 compounds went through this panel and 20% of them were active in at least one assay; those are over-represented in the sample as a whole.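 How to read the values: 0–100, growth inhibition (40 = 60% inhibited); 0, no net growth; -100 to 0, cell death (-40 = 40% of starting cells died; -100 = all dead).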 A number with no mark means an inactive call. Activity calls are given as the source filed them. Rule for the calls: active = growth percent below 10; inactive = the rest.

Holding throughout (assay): NCI-60 one-dose screen, 48 h (100 = growth as untreated, 0 = no growth, -100 = all killed)
One assay has as its system SR leukemia. To be noted: 10 µM unless noted.
In a further assay the test system is RPMI-8226 leukemia. As to conditions: 10 µM unless noted.
The subject of the next assay is OVCAR-8 ovarian. To be noted: 10 µM unless noted.
Another assay has as its system OVCAR-5 ovarian. As to conditions: 10 µM unless noted.
Another assay deals with OVCAR-4 ovarian. As to conditions: 10 µM unless noted.
The test system of a further assay is SK-OV-3 ovarian. As to conditions: 10 µM unless noted.
A further assay has as its system IGROV1 ovarian. As to conditions: 10 µM unless noted.
The next assay concerns OVCAR-3 ovarian. To be noted: 10 µM unless noted.
For a further assay, the system named is HS 578T breast. As to conditions: 10 µM.
In the next assay the test system is NCI/ADR-RES ovarian. To be noted: 10 µM unless noted.
In the next assay the test system is T-47D breast. To be noted: 10 µM unless noted.
Another assay has as its system BT-549 breast. As to conditions: 10 µM unless noted.
The test system of the next assay is MDA-MB-435 melanoma. To be noted: 10 µM unless noted.
The test system of a further assay is HCT-116 colon. As to conditions: 10 µM unless noted.
Another assay deals with HCC-2998 colon. As to conditions: 10 µM unless noted.
The subject of another assay is KM12 colon. As to conditions: 10 µM unless noted.
The next assay relates to SW-620 colon. As to conditions: 10 µM unless noted.
For a further assay, the system named is MCF7 breast. As to conditions: 10 µM unless noted.

As to `O=C(Cn1nncc1CN1C(=O)CSC1=O)Nc1ccc(F)cc1`, the growth was 124% in the assay with SR leukemia; 104% with RPMI-8226 leukemia; 108% in the assay with OVCAR-8 ovarian; 107% with OVCAR-5 ovarian; 103% in the assay on OVCAR-4 ovarian; 90.8% with SK-OV-3 ovarian. Moreover, the growth is 102% in the assay on IGROV1 ovarian; 107% in the assay with OVCAR-3 ovarian; 97.6% with HS 578T breast; 97.6% with NCI/ADR-RES ovarian; 97.8% in the assay on T-47D breast; 98.8% in the assay with BT-549 breast. In addition, the growth was 100% in the assay with MDA-MB-435 melanoma, 101% in the assay with HCT-116 colon, 96.2% with HCC-2998 colon and 106% with KM12 colon.

Consider `O=S(=O)(NCC[C@@H]1C[C@H]1c1ccc2ccccc2c1)c1ccc(C(F)(F)F)cc1`, for which the growth in the assay with SR leukemia was 92.7%; in the assay on RPMI-8226 leukemia, 76%; in the assay with OVCAR-8 ovarian, 97.4%; with OVCAR-5 ovarian it was 99.3%; with OVCAR-4 ovarian, 79.6%; with SK-OV-3 ovarian, 103%. The growth in the assay with IGROV1 ovarian was 92%; in the assay with OVCAR-3 ovarian it was 101%; in the assay on HS 578T breast, 89.6%; with NCI/ADR-RES ovarian it was 94.3%; with BT-549 breast it was 92.5%; with MDA-MB-435 melanoma it was 99.1%. For the same molecule, the growth was 98.6% in the assay with SW-620 colon; 91.1% in the assay with MCF7 breast; 88% in the assay on HCT-116 colon; 101% in the assay with HCC-2998 colon; 95.2% in the assay on KM12 colon.

As for `Brc1cccc(-n2ncc3c(Nc4ccc(-c5nnc(-c6ccccc6)o5)cc4)ncnc32)c1`, the growth was 119% with SR leukemia; 117% with RPMI-8226 leukemia; 97.8% with OVCAR-8 ovarian; 104% in the assay on OVCAR-5 ovarian; 107% with OVCAR-4 ovarian; 110% in the assay with SK-OV-3 ovarian. Further, the growth was 112% in the assay on IGROV1 ovarian; 99.6% in the assay on OVCAR-3 ovarian; 110% with HS 578T breast; 98.6% in the assay with NCI/ADR-RES ovarian; 101% in the assay with BT-549 breast; 106% with MDA-MB-435 melanoma. Further, the growth is 99.5% in the assay on SW-620 colon; 99.5% with MCF7 breast; 94.7% with HCT-116 colon; 100% with HCC-2998 colon; 102% in the assay on KM12 colon.

In the case of `COc1ccc(/C=c2\c(=O)n(-c3ccccc3)c3nn4c(=O)c(=O)[nH]nc4n23)cc1`, the growth was 108% in the assay on SR leukemia; 110% in the assay with RPMI-8226 leukemia; 109% in the assay on OVCAR-8 ovarian; 146% with OVCAR-5 ovarian; 107% in the assay on OVCAR-4 ovarian; 113% in the assay with SK-OV-3 ovarian. Besides, the growth in the assay on IGROV1 ovarian is 113%; with OVCAR-3 ovarian, 115%; with HS 578T breast, 114%; in the assay with NCI/ADR-RES ovarian, 106%; in the assay on BT-549 breast it was 105%; in the assay on MDA-MB-435 melanoma, 112%. Besides, the growth in the assay with SW-620 colon was 106%; with MCF7 breast, 102%; with HCT-116 colon, 102%; with KM12 colon, 109%.

As for `CCN(CC)CCCC(C)Nc1cnc(C(=O)Nc2cc(C)cc3cccnc23)cn1` (centres undefined), the growth in the assay on SR leukemia was 81.9%; in the assay on RPMI-8226 leukemia, 78%; in the assay on OVCAR-8 ovarian, 86.9%; in the assay on OVCAR-5 ovarian it was 97.6%; in the assay on OVCAR-4 ovarian it was 58.8%; with SK-OV-3 ovarian, 104%. Further, the growth with IGROV1 ovarian was 68.7%; with OVCAR-3 ovarian, 20.5%; in the assay on HS 578T breast, 79.9%; in the assay with NCI/ADR-RES ovarian it was 92.7%; with BT-549 breast it was 93.3%; with MDA-MB-435 melanoma, 83.7%. Moreover, the growth with SW-620 colon is 75.3%; in the assay with MCF7 breast it was 57.3%; in the assay with HCT-116 colon, 18%; with HCC-2998 colon, 89.8%; in the assay on KM12 colon, 97.9%.

With `COC(=O)c1cc2oc(/C=N/NC(=O)c3cc4oc(-c5cccc(C(F)(F)F)c5)cc4[nH]3)cc2n1Cc1ccccc1`, the growth is 33% in the assay on SR leukemia; 85.6% in the assay with RPMI-8226 leukemia; 75.2% in the assay on OVCAR-8 ovarian; 107% with OVCAR-5 ovarian; 104% in the assay with OVCAR-4 ovarian; 110% in the assay on SK-OV-3 ovarian. Also, the growth in the assay on IGROV1 ovarian was 89.6%; with OVCAR-3 ovarian, 111%; in the assay with HS 578T breast, 87.5%; in the assay with NCI/ADR-RES ovarian it was 97.9%; in the assay with T-47D breast, 94.4%; with MDA-MB-435 melanoma, 99.6%. Besides, the growth is 106% in the assay with SW-620 colon, 88.8% in the assay with MCF7 breast, 67.6% in the assay on HCT-116 colon and 88.3% with KM12 colon.

Consider `COC(=O)C(CCC(=O)CCl)N1C(=O)c2ccccc2C1=O` (centres undefined), for which the growth in the assay on SR leukemia is 8.24% (active); in the assay on RPMI-8226 leukemia, -8.21% (active); in the assay on OVCAR-8 ovarian, 59.2%; with OVCAR-5 ovarian, 79.3%; in the assay with OVCAR-4 ovarian, 72.9%; in the assay with SK-OV-3 ovarian, 113%. The growth is 27.2% with IGROV1 ovarian; 19.2% with OVCAR-3 ovarian; 85.3% with HS 578T breast; 83.5% in the assay with NCI/ADR-RES ovarian; 55.7% in the assay on BT-549 breast; 35.2% in the assay with MDA-MB-435 melanoma. Besides, the growth in the assay with SW-620 colon is 32.9%; in the assay with MCF7 breast it was 26.2%; in the assay with HCT-116 colon it was 25%; with HCC-2998 colon, 89.4%; with KM12 colon it was 101%.

Take `CCCOC(=O)C1c2cc3c(cc2CC(C)C1C(=O)OCCC)OCO3` (centres undefined): the growth in the assay on SR leukemia was 90.7%; in the assay with RPMI-8226 leukemia, 99.8%; with OVCAR-8 ovarian, 102%; in the assay on OVCAR-5 ovarian it was 84.7%; with OVCAR-4 ovarian it was 88.7%; in the assay on SK-OV-3 ovarian it was 101%. The growth is 75.8% with IGROV1 ovarian; 110% in the assay with OVCAR-3 ovarian; 103% with HS 578T breast; 81.4% in the assay on NCI/ADR-RES ovarian; 86.2% in the assay on T-47D breast; 104% with MDA-MB-435 melanoma. Also, the growth was 101% with SW-620 colon; 100% with MCF7 breast; 60.1% in the assay with HCT-116 colon; 98.6% in the assay with HCC-2998 colon; 108% with KM12 colon.

Consider `N[C@@H](CO)C(=O)O`, for which the growth in the assay on SR leukemia is 103%; with RPMI-8226 leukemia, 96.9%; in the assay with OVCAR-8 ovarian it was 99.8%; in the assay on OVCAR-5 ovarian it was 104%; in the assay on OVCAR-4 ovarian, 109%; with SK-OV-3 ovarian it was 111%. Further, the growth in the assay on IGROV1 ovarian is 110%; with OVCAR-3 ovarian, 98.4%; with HS 578T breast, 117%; in the assay on NCI/ADR-RES ovarian it was 95.4%; in the assay on T-47D breast, 96.9%; with BT-549 breast it was 104%. Also, the growth in the assay with MDA-MB-435 melanoma was 97.4%; in the assay with MCF7 breast, 104%; with HCC-2998 colon, 98.1%; in the assay on KM12 colon it was 102%.
